# Screening results: PubChem, several laboratories
# An excerpt weighted towards active compounds, which were near 4.1% of everything screened.
# DUSP3 inh = inhibitors of human VHR1 phosphatase (DUSP3); P51452; inhibition, % at 13.3 µM; AID 1654; recombinant VHR phosphatase, pNPP absorbance; hit rate 0.52% among 290,000; in the data active means inhibition above about 50%
# Target sequence (P51452 whole entry, looked up): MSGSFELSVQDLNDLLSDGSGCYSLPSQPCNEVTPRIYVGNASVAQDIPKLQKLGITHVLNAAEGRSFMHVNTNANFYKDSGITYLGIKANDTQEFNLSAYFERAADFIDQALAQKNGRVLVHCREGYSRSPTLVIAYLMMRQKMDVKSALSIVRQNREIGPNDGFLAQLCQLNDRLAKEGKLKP
# BoNT-F LC inh = inhibitors of Botulinum neurotoxin F light chain protease; inhibition, % at 10 µM; Multiplex microsphere protease cleavage assay, flow cytometry; hit rate 0.22% among 360,000; in the data active means inhibition above about 35%, passing the limit was not always enough; inconclusive means no clear call, values can overlap the other calls; further: plate controls were buffer without enzyme for full effect and enzyme alone for no effect
# BoNT A protease = BoNT A light chain protease inhibition; multiplex microsphere protease substrate cleavage, flow cytometry; inhibition, % at 10 µM; hit rate 0.17% among 360,000; further: plate controls were buffer without enzyme for full effect and enzyme alone for no effect
# MazEF act = MazEF (E. coli) toxin RNase activation | P0AE70 | FAM/BHQ RNA-DNA oligo cleavage fluorescence, 5 h | activation, % at 20 µM | hit rate 0.32% among 350,000; in the data active means activation above about 50%
# Target sequence (P0AE70 whole entry, looked up): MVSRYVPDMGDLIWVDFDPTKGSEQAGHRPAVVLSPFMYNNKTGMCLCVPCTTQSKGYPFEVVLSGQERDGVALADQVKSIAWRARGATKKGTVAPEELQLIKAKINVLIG
# Bead autofluor = compound fluorescence in toxin protease inhibitor counterscreen. hit rate 3.1% among 360,000. fluorescence intensity (no concentration beside the values). compound autofluorescence counterscreen, microsphere flow cytometry; active compounds read high. AID 624483; in the data active means fluorescence intensity above about 16000; inconclusive means no clear call, values can overlap the other calls
# Anthrax LF prot = inhibitors of Bacillus anthracis lethal factor protease | AID 588501 | hit rate 0.12% among 360,000 | multiplex microsphere protease cleavage assay, LF | P15917 | inhibition, % at 10 µM; further: plate controls were buffer without enzyme for full effect and enzyme alone for no effect
# Starred values were filed as active, the others as inactive; ? = inconclusive; / = no result given. Unless noted, no stated cut-off is given here; in the data, active means inhibition above about 30%; inconclusive means no clear call, values can overlap the other calls; inactive means below that.
SMILES,DUSP3 inh,BoNT-F LC inh,BoNT A protease,MazEF act,Bead autofluor,Anthrax LF prot
COc1cc(C(=O)NNC(=O)COc2cccc(F)c2)ccc1OCC(=O)N1CCOCC1,/,2,0,1,2932,0
CCCN1CCC(NC(=O)Cc2cccc(C)c2)CC1,32,/,/,0,/,/
COc1cccc(-c2nn3c(-c4cccc(C)c4)nnc3s2)c1,12,-7,-4,3,17527*,-4
CCOC(=O)N1CCN(S(=O)(=O)c2ccc(F)c(C(=O)Nc3cc(C)cc(C)c3)c2)CC1,-5,3,2,1,22579*,-3
COc1ccccc1C1SCCN1S(C)(=O)=O (stereo not drawn),11,8,0,2,2481,-5
O=C(COc1cccc2c1CCN(Cc1ccccc1F)C2=O)N1CCCCC1,52*,1,0,0,4324,-1
CCC1COCCS(=O)(=O)N1Cc1ccc(F)cc1 (stereo not drawn),9,-4,0,2,2919,-1
CCN(c1ccccc1)S(=O)(=O)c1ccc(OC)c(NC(=O)c2ccco2)c1,/,0,0,10,3823,-1
CCCCCc1c(O)nc(SCCN(CC)CC)[nH]c1=O,16,-6,-1,9,3495,-4
C=CCn1c(O)c(C(CC)=NC2CC2)c(=O)[nH]c1=O,38,0,-1,-1,16830*,0
CCCNC(=O)CCCCn1c(=S)[nH]c2c([nH]c3ccc(OC)cc32)c1=O,13,-3,-1,4,4144,2
O=C(NCCN1CCN(c2ccccc2)CC1)Nc1cccc(Cl)c1,10,-2,-2,-1,3639,-2
O=C(c1ccc(S(=O)(=O)N2CCCC2)cc1)N1CCCc2ccccc21,28,1,1,1,3630,1
C#CCNC(=O)C1=C[C@@H](C)[C@H](CCCO)[C@@H](OCC)O1,/,6,0,5,3727,3
COC(=O)c1ccccc1S(=O)(=O)Oc1ccc(-c2ccc(C(=O)O)cc2)cc1,-20,37*,-3,-3,3745,-14
CC(=O)c1ccc(NC(=O)Nc2ncn(Cc3cccc(C)c3)n2)cc1,31,-8,-2,-1,9957,-2
CNC(=O)C[C@H]1C(=O)N(Cc2ccccc2)C[C@@H]1C,/,4,0,4,2758,5
COc1ccc2ccccc2c1CN1CCN(Cc2ccccc2)CC1,23,-6,-1,6,5884,-7
O=[N+]([O-])c1cc(C=Nc2cccc3c(O)cccc23)ccc1Cl,22,/,/,/,/,/
O=C(CSCc1c(Cl)cccc1Cl)Nc1ccc2c(c1)OCCO2,-8,4,0,-12,1907,-1
Cc1ccccc1NC(=O)c1ccc2nc(N3CCOCC3)sc2c1,-2,-4,0,6,5742,-4
Cc1ccc2cc(NC(=O)C3(C)CCN(C)C3)ccc2n1 (stereo not drawn),/,-2,0,/,3849,3
Cn1cncc1C#Cc1ccc2cc(C(C)(C)O)oc(=O)c2c1,/,-2,0,-7,4204,7
COc1ccc2nc(C)cc(SCC(=O)Nc3c(C)cc(C)cc3C)c2c1,19,2,4,-54,18106*,0
CCOc1ccc2c(c1)S/C(=C\c1cccs1)C(=O)N2,0,6,0,77*,3182,-8
SMILES,DUSP3 inh,BoNT-F LC inh,BoNT A protease,MazEF act,Bead autofluor,Anthrax LF prot
COc1ccc(C(=O)NCc2ccncc2)cc1OC,22,1,1,6,2638,0
CN(C)S(=O)(=O)N1CCN(CC(O)COc2ccc(-c3ccccc3)cc2)CC1 (stereo not drawn),-16,1,2,2,3550,-5
COc1ccc(CC/C(=N\O)C2(O)CCCCC2)cc1,19,-7,-2,5,24221*,-3
O=C(CSc1nc2ccccc2c(=O)n1Cc1ccco1)NCc1ccco1,18,-4,0,8,8565,-2
COc1ccc(C(C(=O)NCC2CCCO2)N(C(=O)CNC(=O)c2ccco2)c2cc(C)ccc2C)cc1OC (stereo not drawn),53*,14,0,-2,3709,6
CC(C)C[C@@H](CO)N1CCN(CC(C)C)CCC1=O,-7,-2,-1,6,3712,1
C=CCOc1ccc(C2=NOC(C(=O)Nc3ccc4c(c3)OCCO4)C2)cc1 (stereo not drawn),13,?,0,4,5031,-5
NC(=O)Cn1cc(C=C2C(=O)NC(=O)NC2=O)c2ccccc21,5,-4,-2,-888,2839,3
COc1ccc(Cn2c(C3CCCCC3)nc3c(c(=O)c4ccccc4n3C)c2=O)cc1,54*,/,/,-69,/,/
O=C(Cc1ccc(-n2c(=S)[nH]c3ccccc3c2=O)cc1)N1CCN(c2ccccc2)CC1,12,-2,-1,13,22575*,-6
CCCCOCCCNc1ncnc2c1[nH]c1ccccc12,-2,0,2,-4,23545*,2
CCOC(=O)CNC(=O)Cn1cnc2c(nnn2-c2ccc(C)cc2)c1=O,15,10,10,-8,18628*,-12
Cc1cc2nc(CSc3ccc(Cl)cc3)cc(=O)n2[nH]1,18,-2,0,-5,4342,2
Cc1cccc(N2CCN(C(=O)c3ccc(Cl)c(S(=O)(=O)N4CCc5ccccc5C4)c3)CC2)c1C,59*,-3,0,-7,2416,-2
COc1cccc(C(CC(=O)Nc2cccc3ccccc23)NC(=O)c2ccccc2)c1 (stereo not drawn),20,10,5,-3,19845*,-7
CCCCCCC/C=N/Nc1nnc(Cc2ccccc2)c(=O)[nH]1,53*,?,-5,1,4260,-22
COc1cccc(NC(=O)c2oc3ccccc3c2NC(=O)C2CC2)c1,10,-5,?,1,24287*,-2
Cc1c(C(=O)NCc2ccc3c(c2)OCO3)oc2ccccc12,27,3,4,4,20346*,-9
COc1cccc(C(=O)NC(C)C(c2cccs2)N2CCOCC2)c1 (stereo not drawn),53*,-9,-1,4,5043,-6
CCC(C)(C)n1nnnc1C(C(C)C)N(Cc1cccnc1)Cc1ccco1 (stereo not drawn),4,0,0,-7,3446,-8
CC1CCN(c2ccc(-c3cccc(NC(=O)c4ccco4)c3)nn2)CC1,/,/,/,1,/,/
CC1(C(=O)NS(=O)(=O)c2ccccc2Cl)CCN1C(=O)CC1CC1 (stereo not drawn),/,-3,0,/,3931,-9
